Shown are actives, neighbours in structure and some others; about 10% of the full set was active somewhere.
GPT2 inhibitor = GPT2 alanine aminotransferase inhibition; Recombinant GPT2, coupled pyruvate oxidase/HRP Amplex Red fluorescence; Q8TD30; Potency, µM (series often up to 57.7 µM), hits mostly inhibitors; actives 0.25% (n = 100,000); also: nearly all actives have a fitted effect of over 60% in size
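Recombinant GPT2 (10ng/uL) with 250uM a-KG and 2mM L-alanine, 30 min at room temperature, in HEPES pH 7.5 buffer. Pyruvate detected by pyruvate oxidase/HRP/Amplex Red fluorescence after 30 min in the dark; AOA (50uM) as positive control.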
NIH3T3 tox = kills NIH 3T3 cells; actives 4.3% (n = 94,000); NIH 3T3 viability, CellTiter-Glo ATP luminescence, 48-72 h; Potency, µM (titrated, usually from 96.7 µM), actives largely listed as inhibitors; also: nearly all actives have a fitted effect of over 55% in size
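ATP-dependent luminescence (CellTiter-Glo) served as the viability signal for NIH 3T3 cells treated with compound for 48 or 72 hr at 37 °C.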
Luciferase inh = inhibitors of firefly (Photinus pyralis) luciferase; AID 1347043; actives 2.5% (n = 76,000); Potency, µM (top dose mostly 115 µM), usual class: inhibitors; P08659; purified P. pyralis luciferase, luminescence, biochemical; also: nearly all actives have a fitted effect of over 65% in size
Target sequence (P08659 whole entry, looked up): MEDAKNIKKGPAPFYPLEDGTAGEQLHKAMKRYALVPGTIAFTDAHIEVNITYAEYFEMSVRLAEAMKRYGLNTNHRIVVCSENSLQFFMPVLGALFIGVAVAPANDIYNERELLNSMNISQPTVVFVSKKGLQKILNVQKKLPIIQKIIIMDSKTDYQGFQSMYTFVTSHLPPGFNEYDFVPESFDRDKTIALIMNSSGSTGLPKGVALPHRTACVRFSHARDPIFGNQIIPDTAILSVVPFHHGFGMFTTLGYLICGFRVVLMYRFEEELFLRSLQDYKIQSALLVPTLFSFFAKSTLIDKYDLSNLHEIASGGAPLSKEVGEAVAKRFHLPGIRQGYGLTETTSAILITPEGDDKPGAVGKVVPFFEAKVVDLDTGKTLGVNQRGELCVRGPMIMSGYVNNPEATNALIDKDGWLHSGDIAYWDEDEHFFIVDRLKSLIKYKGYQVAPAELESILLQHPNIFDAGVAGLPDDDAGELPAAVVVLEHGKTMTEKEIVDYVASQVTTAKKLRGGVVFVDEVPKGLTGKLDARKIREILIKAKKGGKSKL
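Purified P. pyralis luciferase (10nM final) in 50mM Tris acetate pH 7.5, 10mM Mg acetate, 0.01% Tween-20, 0.05% BSA with 10uM D-luciferin and 10uM ATP. Compounds titrated qHTS. Luminescence imaged on CCD.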
HEK cytotox = cytotoxic compounds in HEK 293 cells; HEK 293 viability, ATP luminescence (CellTiter-Glo), 48-72 h; actives 6.6% (n = 94,000); Potency, µM (highest dose often 115 µM), most hits filed as inhibitors; AID 1345083; also: nearly all actives have a fitted effect of over 60% in size
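HEK 293 cells at 250 cells/well were exposed to compounds by pintool transfer for 48 or 72 hr at 37 degree Celsius, 5% CO2. Viability was read as ATP-coupled luminescence with CellTiter-Glo after 10 min at room temperature.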
NPR1 antag = antagonists of human natriuretic peptide receptor Npr1; P16066; HEK293 hNpr1 GloSensor cGMP, ANP-stimulated luminescence; Potency, µM (top dose mostly 46.3 µM), most hits filed as inhibitors; actives 1.6% (n = 76,000); AID 1347048; calls by dose curve; also: nearly all actives have a fitted effect of over 60% in size
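Compound pre-incubated 30 min at room temperature on GloSensor-loaded HEK293 cells stably carrying hNpr1 and the pGS-40F cGMP biosensor. Stimulation uses hNppA at 0.1 nM final; luminescence is taken at baseline and 20 min post-agonist.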
Numbers stand for hits; 0 = inactive; ? = inconclusive; - = no result shown; ! = not active in a repeat; [ ] = another dose, or the depositor's remark. Unless noted, calls follow the shape of the dose curve; as a rule, active = well fitted curve in the direction sought with a large enough effect; inconclusive = small, poorly fitted or top-dose-only effect, or another doubt; inactive = no such curve, though single readings can be large; an effect the other way counts as inactive or inconclusive.

SMILES	GPT2 inhibitor	NIH3T3 tox	Luciferase inh	HEK cytotox	NPR1 antag
COc1ccc(N2CCN(c3nc(C(=O)NCc4ccco4)cs3)CC2)cc1	?	?	0	?	0
COc1cccc(C(=O)Nc2cc(-c3ccncc3)nn2C)c1	0	?	-	?	-
COC(=O)c1ccccc1NC(=O)Cn1ccn2nc(-c3ccccc3)c(CO)c2c1=O	0	0	0	0	0
CN1CCC2(C1)CN(Cc1ccccc1)c1ccc(C(=O)Nc3ccn(C)n3)cc12 (stereo unspecified)	0	?	0	?	0
O=C1NC2(CN(Cc3ccc(C(F)(F)F)cc3)C2)Oc2ccccc21	0	?	0	?	0
CCOC(=O)N1CCN(C(=O)C(c2ccccc2C)N(C)C)CC1 (stereo unspecified)	0[11.5 µM]	0	0	0	0
Cc1nc(CC(=O)NCc2ccc3[nH]c(-c4ccc(F)cc4)c(C)c3c2)cs1	0	?	35µM	?	?
CC(=O)Nc1cccc(-c2cc3c(ccn3CC3CCN(C)CC3)c(N3CCOCC3)n2)c1	0	?	0	0	0
CC(=O)c1ccc(NC(=O)N2Cc3[nH]cnc3C[C@H]2c2nc(-c3ccccc3)no2)cc1	0	0	0	0	0
CN(C)Cc1nnc(C2CC(NC(=O)c3ccc4scnc4c3)C2)n1C (stereo unspecified)	5.62µM!	0	0	0	0
O=S(=O)(c1ccc(Cl)cc1)c1nnn2c1nc(NCc1ccc(F)cc1)c1ccccc12	0	31.6µM	-	?	-
Cc1noc(C)c1-c1cc2cc(CO)oc2c(NC2CCOCC2)n1	0	25µM	0	?	0
COCCN1C(=O)c2ccccc2C(C(=O)NCc2cccc(F)c2)C12CCCC2 (stereo unspecified)	?	0	0	0	0
CC(C)CCN1CC[C@@H]2OCC(=O)N(Cc3ccccc3)[C@H]2CC1	0	?	0	?	0
COc1ccc(C(=O)N[C@H]2CC[C@]3(C)CCC([C@H](C)C(=O)NCCN4CCOCC4)[C@H](O)[C@H]3[C@@H]2C)cc1 (stereo partly specified)	0	0	0	0	0
c1cc(-c2nc3c(c(NCCCn4ccnc4)n2)CCNCC3)ccn1	0	0	0	0	0
COc1ccc(NC(=O)N2C[C@@H](F)C[C@H]2C(=O)N2CCCCC2)cc1F	0	0	0	0	0
O=C(C1CCCC1)N1CCN(c2nccc(Nc3ccccc3F)n2)CC1	0	22µM	-	?	-
O=C1COc2ccc(-c3ccsc3)nc2CN1Cc1ccc(C(F)(F)F)cc1	0	?	0	?	0
CCOCCCNC(=O)C1CCCCc2nnc(-c3ccccc3)n21 (stereo unspecified)	0	0	-	0	-
O=C(c1ccccc1Cl)N1CCCC(c2nn(-c3ccccn3)c(=O)[nH]2)C1 (stereo unspecified)	0	?	-	0	-
COCc1nc(CCNC(=O)c2cnn3c(C)c(Cc4ccccc4Cl)c(C)nc23)no1	0	?	0	?	0
O=C(NC1CC1)c1nc(-c2cc(Cl)cc(Cl)c2)c2ccccn12	0	0	0	?	0
COCC(=O)NC1CCC12CCN(C(=O)NCc1ccc(C)cc1)CC2 (stereo unspecified)	?	0	0	0	0
COc1ccc(-c2ccc(NC(=O)c3ccccc3C)cc2)nn1	-	?	-	39.8µM	-
SMILES	GPT2 inhibitor	NIH3T3 tox	Luciferase inh	HEK cytotox	NPR1 antag
COc1cccc(-c2ccc(CN3CCCC(N[S+](=O)([O-])c4c(C)noc4C)C3)cc2)c1 (stereo unspecified)	0	45µM	-	?	-
c1ccc2c(c1)CC(n1ccnc1-c1cc3n(n1)CCCNC3)C2	0	?	0	79µM	0
O=C(Nc1ccc2c(c1)OCCO2)N1CCC2(CC1)CC(Cc1nc(-c3cnccn3)no1)CCO2 (stereo unspecified)	0	0	0	0	0
Cc1nnc2ccc(N3CCC(NC(=O)c4ccccc4Cl)CC3)nn12	-	0	-	0	-
Cc1ccccc1CN1Cc2nc(-c3cncnc3)ccc2OCC1=O	0	100µM	0	?	0
Cc1ncsc1C(=O)N1CCC2(CC1)OC(=O)N(Cc1ccccc1)C2(C)c1cccnc1 (stereo unspecified)	0	22µM	0	0	0
Cc1cc(Cl)ccc1OCCN1CCN(CC2(O)CCCNC2)CC1 (stereo unspecified)	0	22.4µM	0	12.6µM	0
COc1ccc(Nc2cc3c(cn2)CN(CCc2ccccc2)CCN3)cc1	0	25µM	?	32µM	0
CC1(C)CC2CC(C)(CN2C(=O)CC(c2ccccc2Cl)c2c[nH]c3ccccc23)C1 (stereo unspecified)	0	?	0	25µM	0
CCNC(=O)N1CCCC(Cc2noc(-c3ccccc3)n2)C1 (stereo unspecified)	?	0	?	32µM	0
Cc1ccc(C(=O)N2CCC3(C2)C(=O)N(CCc2ccccc2)c2ccccc23)cc1 (stereo unspecified)	?	40µM!	0	32µM!	0
Cc1cc(=O)n(CC(=O)Nc2ccc(F)cc2)c(N2CCc3ccccc3C2)n1	0	40µM	0	40µM	0
Cn1cc(-c2ccccc2)c2nc(COc3ccc(Cl)cc3)cn2c1=O	0	50µM	0	?	0
COCCNC(=O)[C@@H]1Cc2cn(Cc3ccncc3)c3cccc(c23)[C@H](CC(C)C)N1	0	44.7µM	0	44.7µM	0
COc1cccc(CN2CCC3(CCC3OC)CC2)n1 (stereo unspecified)	0	0	0	0	0
COc1cccc(N2CCN(Cc3cn(-c4ccccc4)nn3)CC2(C)C)c1	0[11.5 µM]	0	0	?	?
N#Cc1cccc(CN2CC[C@H](c3nc4ccccc4[nH]3)C2)c1	0	56.2µM	0	50.1µM	0
CCc1[nH]c2ccc(CNC(=O)[C@H]3[C@@H]4C=C[C@@]5(CN(C)C(=O)[C@@H]35)O4)cc2c1C	0	0	0	0	0
CC(C)CCN1C[C@@H]2[C@H](C1)N(CCOc1ccccc1)C(=O)C(C)(C)[S+]2(=O)[O-]	0	?	0	112µM	0
Cc1nn(C)cc1C(=O)N1CCC2(CC1)CC(c1ccccc1)C(=O)N2 (stereo unspecified)	0	0	0	0	0
Cc1cccc2c(C3CCN(S(=O)(=O)c4c(Cl)cccc4Cl)CC3)c[nH]c12	0	?	0	?	0
O=C(O)CCn1ncc2cc(OCC3CCN(C(=O)CCC(F)(F)F)CC3)ccc21	0	13µM	0	0	0
CSc1cccc(NC(=O)C2CCN(C(=O)c3ncn4c3COC(c3ccc(F)cc3)C4)CC2)c1 (stereo unspecified)	0	0	?	0	?
Cc1ccccc1Cc1c(C)nc2c(C(=O)NCCc3noc(-c4cccnc4)n3)cnn2c1C	0	?	-	89µM	-
